# Where a chain is given by its changes, count along the chain named.
# Assays:
# Assay in all cases: yeast three-hybrid, YBZ-1, SC-Leu-His + 0.5 mM 3-AT, 4 days
# Details in all cases: tags: N-Gal4 AD-HA kept; label: inside an RPR1-promoter hybrid RNA with tandem MS2 sites; ssRNA
# [1] = molecular target: PUM1 PUF domain R5-NSV (Homo sapiens, UniProt Q14671 828-1176, C1007N;R1008S;Q1011V)
# How it was run: (§1)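 Repeat regions from input (SC-Leu) and selection (SC-Leu-His + 0.5 mM 3-AT) plates were PCR-amplified and Illumina-sequenced after four days of growth. The cells were strain YBZ-1 with a LexA–MS2 coat fusion and a HIS3 reporter, co-expressing Pumilio-1 PUF domain libraries and matching RNA elements from a centromeric plasmid. The interaction score is the log change in variant frequency from input to selection, taken in log2 with a pseudocount of 1 for absent variants.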
# [2] = molecular target: PUM1 PUF domain R5-KLE (Homo sapiens, UniProt Q14671 828-1176, C1007K;R1008L;Q1011E)
# How it was run: as §1
# [3] = molecular target: PUM1 PUF domain R5-RRH (Homo sapiens, UniProt Q14671 828-1176, C1007R;Q1011H)
# Chain of PUM1 PUF domain R5-RRH (Q14671 828-1176 C1007R/Q1011H): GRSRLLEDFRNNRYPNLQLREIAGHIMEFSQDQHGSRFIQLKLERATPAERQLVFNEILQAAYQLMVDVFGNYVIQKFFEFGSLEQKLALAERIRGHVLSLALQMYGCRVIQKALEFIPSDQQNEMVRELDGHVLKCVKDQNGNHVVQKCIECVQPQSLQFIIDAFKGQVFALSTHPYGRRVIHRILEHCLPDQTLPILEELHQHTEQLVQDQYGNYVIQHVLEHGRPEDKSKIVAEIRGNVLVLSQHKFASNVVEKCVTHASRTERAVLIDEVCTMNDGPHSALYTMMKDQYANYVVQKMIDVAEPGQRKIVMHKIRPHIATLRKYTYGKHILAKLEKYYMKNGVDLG
# How it was run: as §1
# [4] = molecular target: PUM1 PUF domain R3-RAT (Homo sapiens, UniProt Q14671 828-1176, C935R;R936A;Q939T)
# How it was run: as §1
# [5] = molecular target: PUM1 PUF domain R3-MRY (Homo sapiens, UniProt Q14671 828-1176, C935M;Q939Y)
# Chain of PUM1 PUF domain R3-MRY (Q14671 828-1176 C935M/Q939Y): as the sequence (Q14671 828-1176 C1007R/Q1011H) above, with C108M, Q112Y, R180C, H184Q counted along it
# How it was run: as §1
# [6] = molecular target: PUM1 PUF domain R3-RRA (Homo sapiens, UniProt Q14671 828-1176, C935R;Q939A)
# Chain of PUM1 PUF domain R3-RRA (Q14671 828-1176 C935R/Q939A): as the sequence (Q14671 828-1176 C1007R/Q1011H) above, with C108R, Q112A, R180C, H184Q counted along it
# How it was run: as §1
# [7] = molecular target: PUM1 PUF domain R3-QCD (Homo sapiens, UniProt Q14671 828-1176, C935Q;R936C;Q939D)
# Chain of PUM1 PUF domain R3-QCD (Q14671 828-1176 C935Q/R936C/Q939D): as the sequence (Q14671 828-1176 C1007R/Q1011H) above, with C108Q, R109C, Q112D, R180C, H184Q counted along it
# How it was run: as §1
# [8] = molecular target: PUM1 PUF domain R3-APD (Homo sapiens, UniProt Q14671 828-1176, C935A;R936P;Q939D)
# Chain of PUM1 PUF domain R3-APD (Q14671 828-1176 C935A/R936P/Q939D): as the sequence (Q14671 828-1176 C1007R/Q1011H) above, with C108A, R109P, Q112D, R180C, H184Q counted along it
# How it was run: as §1
# [9] = molecular target: PUM1 PUF domain R3-IWD (Homo sapiens, UniProt Q14671 828-1176, C935I;R936W;Q939D)
# Chain of PUM1 PUF domain R3-IWD (Q14671 828-1176 C935I/R936W/Q939D): as the sequence (Q14671 828-1176 C1007R/Q1011H) above, with C108I, R109W, Q112D, R180C, H184Q counted along it
# How it was run: as §1
# [10] = molecular target: PUM1 PUF domain R8-SHR (Homo sapiens, UniProt Q14671 828-1176, N1122S;Y1123H;Q1126R)
# How it was run: as §1
# [11] = molecular target: PUM1 PUF domain R8-RWW (Homo sapiens, UniProt Q14671 828-1176, N1122R;Y1123W;Q1126W)
# Chain of PUM1 PUF domain R8-RWW (Q14671 828-1176 N1122R/Y1123W/Q1126W): as the sequence (Q14671 828-1176 C1007R/Q1011H) above, with R180C, H184Q, N295R, Y296W, Q299W counted along it
# How it was run: as §1
# [12] = molecular target: PUM1 PUF domain R8-QFC (Homo sapiens, UniProt Q14671 828-1176, N1122Q;Y1123F;Q1126C)
# Chain of PUM1 PUF domain R8-QFC (Q14671 828-1176 N1122Q/Y1123F/Q1126C): as the sequence (Q14671 828-1176 C1007R/Q1011H) above, with R180C, H184Q, N295Q, Y296F, Q299C counted along it
# How it was run: as §1
# [13] = molecular target: PUM1 PUF domain R4-APC (Homo sapiens, UniProt Q14671 828-1176, N971A;H972P;Q975C)
# Chain of PUM1 PUF domain R4-APC (Q14671 828-1176 N971A/H972P/Q975C): as the sequence (Q14671 828-1176 C1007R/Q1011H) above, with N144A, H145P, Q148C, R180C, H184Q counted along it
# How it was run: as §1
# [14] = molecular target: PUM1 PUF domain R1-GYR (Homo sapiens, UniProt Q14671 828-1176, S863G;R864Y;Q867R)
# Chain of PUM1 PUF domain R1-GYR (Q14671 828-1176 S863G/R864Y/Q867R): as the sequence (Q14671 828-1176 C1007R/Q1011H) above, with S36G, R37Y, Q40R, R180C, H184Q counted along it
# How it was run: as §1
# [15] = molecular target: PUM1 PUF domain R5-DCR (Homo sapiens, UniProt Q14671 828-1176, C1007D;R1008C;Q1011R)
# How it was run: as §1
# [16] = molecular target: PUM1 PUF domain R1-KTS (Homo sapiens, UniProt Q14671 828-1176, S863K;R864T;Q867S)
# How it was run: as §1
# [17] = molecular target: T1, PUM1 PUF domain R6-CFF (Homo sapiens, UniProt Q14671 828-1176, N1043C;Y1044F;Q1047F)
# T1 sequence: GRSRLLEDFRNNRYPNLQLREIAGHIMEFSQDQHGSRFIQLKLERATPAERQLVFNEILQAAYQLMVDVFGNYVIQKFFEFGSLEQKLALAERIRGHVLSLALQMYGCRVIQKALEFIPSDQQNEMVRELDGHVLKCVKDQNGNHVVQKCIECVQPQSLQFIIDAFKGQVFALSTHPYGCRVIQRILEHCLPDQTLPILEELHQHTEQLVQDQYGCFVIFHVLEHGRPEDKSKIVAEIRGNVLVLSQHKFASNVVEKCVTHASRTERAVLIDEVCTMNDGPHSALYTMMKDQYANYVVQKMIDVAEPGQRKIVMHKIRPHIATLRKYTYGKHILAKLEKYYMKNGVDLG
# How it was run: as §1
# [18] = molecular target: PUM1 PUF domain R2-NFP (Homo sapiens, UniProt Q14671 828-1176, Y900F;Q903P)
# How it was run: as §1
# [19] = molecular target: PUM1 PUF domain R5-SRT (Homo sapiens, UniProt Q14671 828-1176, C1007S;Q1011T)
# How it was run: as §1
# [20] = molecular target: T2, PUM1 PUF domain R6-NYW (Homo sapiens, UniProt Q14671 828-1176, Q1047W)
# T2 sequence: T1 sequence with C216N, F217Y, F220W
# How it was run: as §1
sequence,measurement,setting,value
GGCUAGAACUAGUGGAUCCCCCGGCGCCCGGCGGCUCGAGCCCGGGUAAGUGUUAAUAGUCUGCAUGCCGCCGGGCGCCAUGCCUGCAGGUCGACUCUAGAAAACAUG,binding signal,[1],2.21 log2 enrichment (interaction score)
same,binding signal,[2],2.51 log2 enrichment (interaction score)
GGCUAGAACUAGUGGAUCCCCCGGCGCCCGGCGGCUCGAGCCCGGGUAAGUGUGAAUAGUCUGCAUGCCGCCGGGCGCCAUGCCUGCAGGUCGACUCUAGAAAACAUG,binding signal,[1],0.18 log2 enrichment (interaction score)
same,binding signal,[3],1.47 log2 enrichment (interaction score)
GGCUAGAACUAGUGGAUCCCCCGGCGCCCGGCGGCUCGAGCCCGGGUAAGUGUAAUUAGUCUGCAUGCCGCCGGGCGCCAUGCCUGCAGGUCGACUCUAGAAAACAUG,binding signal,[4],3.26 log2 enrichment (interaction score)
same,binding signal,[5],1.32 log2 enrichment (interaction score)
same,binding signal,[6],3.19 log2 enrichment (interaction score)
GGCUAGAACUAGUGGAUCCCCCGGCGCCCGGCGGCUCGAGCCCGGGUAAGUGUAAGUAGUCUGCAUGCCGCCGGGCGCCAUGCCUGCAGGUCGACUCUAGAAAACAUG,binding signal,[5],4.3 log2 enrichment (interaction score)
same,binding signal,[7],3.09 log2 enrichment (interaction score)
same,binding signal,[8],6.54 log2 enrichment (interaction score)
same,binding signal,[9],4.83 log2 enrichment (interaction score)
GGCUAGAACUAGUGGAUCCCCCGGCGCCCGGCGGCUCGAGCCCGGGUAAGCGUAAAUAGUCUGCAUGCCGCCGGGCGCCAUGCCUGCAGGUCGACUCUAGAAAACAUG,binding signal,[10],3.61 log2 enrichment (interaction score)
same,binding signal,[11],5.89 log2 enrichment (interaction score)
same,binding signal,[12],3.87 log2 enrichment (interaction score)
GGCUAGAACUAGUGGAUCCCCCGGCGCCCGGCGGCUCGAGCCCGGGUAAGUGUAUAUAGUCUGCAUGCCGCCGGGCGCCAUGCCUGCAGGUCGACUCUAGAAAACAUG,binding signal,[13],3.17 log2 enrichment (interaction score)
GGCUAGAACUAGUGGAUCCCCCGGCGCCCGGCGGCUCGAGCCCGGGUAAGUGUAAAUUGUCUGCAUGCCGCCGGGCGCCAUGCCUGCAGGUCGACUCUAGAAAACAUG,binding signal,[14],2.71 log2 enrichment (interaction score)
GGCUAGAACUAGUGGAUCCCCCGGCGCCCGGCGGCUCGAGCCCGGGUAAGUGUCAAUAGUCUGCAUGCCGCCGGGCGCCAUGCCUGCAGGUCGACUCUAGAAAACAUG,binding signal,[15],2.94 log2 enrichment (interaction score)
same,binding signal,[2],5.37 log2 enrichment (interaction score)
same,binding signal,[3],5.57 log2 enrichment (interaction score)
GGCUAGAACUAGUGGAUCCCCCGGCGCCCGGCGGCUCGAGCCCGGGUAAGUGUAAAUCGUCUGCAUGCCGCCGGGCGCCAUGCCUGCAGGUCGACUCUAGAAAACAUG,binding signal,[16],4.91 log2 enrichment (interaction score)
same,binding signal,[14],4.99 log2 enrichment (interaction score)
GGCUAGAACUAGUGGAUCCCCCGGCGCCCGGCGGCUCGAGCCCGGGUAAGUGUAAAUAGUCUGCAUGCCGCCGGGCGCCAUGCCUGCAGGUCGACUCUAGAAAACAUG,binding signal,[17],4.85 log2 enrichment (interaction score)
same,binding signal,[10],4.08 log2 enrichment (interaction score)
same,binding signal,[18],2.11 log2 enrichment (interaction score)
same,binding signal,[19],3.34 log2 enrichment (interaction score)
same,binding signal,[20],2.24 log2 enrichment (interaction score)
same,binding signal,[3],1.96 log2 enrichment (interaction score)
same,binding signal,[8],4.44 log2 enrichment (interaction score)
same,binding signal,[11],4.93 log2 enrichment (interaction score)
same,binding signal,[13],4.14 log2 enrichment (interaction score)
GGCUAGAACUAGUGGAUCCCCCGGCGCCCGGCGGCUCGAGCCCGGGUAAGUGUACAUAGUCUGCAUGCCGCCGGGCGCCAUGCCUGCAGGUCGACUCUAGAAAACAUG,binding signal,[13],1.88 log2 enrichment (interaction score)

# Reference: PMC8384837, “Expanding the binding specificity for RNA recognition by a PUF domain”
